# D1 antagonist – blocks dopamine activation of the human D1 receptor | activity change, negative = inhibition, % at 10 µM | actives 3.2% (n = 360,000) | HEK293 TREx D1 cells, calcium flux, dopamine EC80; active compounds read low | P21728; in the data active means activity change below about -30%
#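 Allosteric or orthosteric antagonism assessed as attenuation of the calcium response to EC80 dopamine, added 180 s after compound, in induced HEK293 Trex D1 cells loaded with no-wash calcium dye.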
# TRHR ag – TRH receptor (human) agonism; AID 493084; actives 0.18% (n = 360,000); activation, % at 2 µM; TRHR cells, calcium flux fluo-8, FDSS agonist mode; P34981
# Target sequence (P34981 whole entry, looked up): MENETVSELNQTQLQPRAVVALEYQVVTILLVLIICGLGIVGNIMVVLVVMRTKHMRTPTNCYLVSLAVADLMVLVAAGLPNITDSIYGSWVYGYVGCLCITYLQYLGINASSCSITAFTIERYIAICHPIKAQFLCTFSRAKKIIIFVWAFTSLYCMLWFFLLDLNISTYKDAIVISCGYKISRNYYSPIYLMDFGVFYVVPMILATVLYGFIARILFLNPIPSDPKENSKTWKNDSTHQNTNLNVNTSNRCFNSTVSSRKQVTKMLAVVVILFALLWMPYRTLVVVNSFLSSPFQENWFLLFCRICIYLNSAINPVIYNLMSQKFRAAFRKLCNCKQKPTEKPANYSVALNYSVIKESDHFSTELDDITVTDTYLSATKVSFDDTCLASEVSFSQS
#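 Steps: seed TRHR cells overnight; add fluo-8 no-wash Ca dye, RT 30 min–1.5 h; record 10 s baseline; pin-transfer compounds; monitor fluorescence 1 cycle/s for the agonist window. Calcium increases flag candidate agonists.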
# D1 PAM – human D1 dopamine receptor positive modulation; HEK293 TREx D1 cells, calcium flux, dopamine EC20 potentiation; P21728; actives 0.036% (n = 360,000); potentiation, % at 10 µM; in the data active means potentiation above about 30%
# TRHR PAM – allosteric enhancers of human TRH receptor. TRHR cells, fluo-8 calcium fluorescence, EC20 TRH enhancement. enhancement, % at 2 µM. actives 0.66% (n = 360,000). P34981; in the data active means enhancement above about 30%
#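 Enhancer read-out: after compound pinning and an initial kinetic agonist-mode read, an EC20 of TRH (10 nM final) was injected and fluo-8 calcium signal (Ex 480/Em 530) followed at 1 s/cycle for 100 cycles in TRHR-expressing cells.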
# D1 agonist – agonists of human D1 dopamine receptor. P21728. HEK293 T-REx D1 cells, calcium flux, agonist mode. activation, % at 2 µM. actives 1% (n = 360,000)
#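 Inducible HEK293 T-REx D1 cells, force-coupled to calcium signalling, were plated at 4000 cells/well with tetracycline and held overnight at 30 C. After no-wash calcium dye loading, compound-evoked calcium rise over 180 s flagged agonists.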
# A number is an active result; - = inactive; ! = repeats disagree. Rows were chosen to be rich in hits. Some 4.7% of all compounds tested hit in one or more screens of this group. Unless noted, no stated cut-off is given here; in the data, active means activation above about 30%; inactive means the rest.
SMILES,D1 antagonist,TRHR ag,D1 PAM,TRHR PAM,D1 agonist
CCc1noc(-c2ccc(N3CCCCC3)c([N+](=O)[O-])c2)n1,-,-,-,-,-
CCN(C(=O)c1cn(-c2cccc(OC)c2)c(=O)c2ccccc12)c1ccccc1C,-,-,-,-,-
Cc1cc(NC(=O)c2cccs2)no1,-,-,-,-,-
CCc1ccc(NC(=O)CCc2ccc(C)o2)cc1,-,-,-,-,-
COC(=O)CN1C(=O)C(C)=C(c2ccc(C)cc2)S1(=O)=O,-36,-,-,-,-
O=C(COC(=O)Cn1nc(-c2ccccc2)oc1=O)Nc1ccc(F)cc1,-33.9,-,-,-,-
Cc1cc(C)c2nc(Cl)c(C3NC(=O)c4ccccc4N3)cc2c1 (stereo not given),-,-,-,-,-
CCn1c(SCC(=O)Nc2ccc(C)cc2Br)nnc1-c1nonc1NC(C)=O,-,-,-,-,-
COc1ccc(N(CC(=O)NC2CCCCC2)C(=O)c2ccc(C)s2)cc1OC,-,-,-,32,-
CCOC(=O)c1cc2c(C)n(-c3ccc(C)cc3)c(C)c2ccc1=O,-58.3,-,-,-,-
COc1ccc(OC)c(C(c2nnnn2CCc2ccccc2)N2CCN(c3ccccc3)CC2)c1 (stereo not given),-,-,-,-,-
COC(=O)NNC(=O)c1ccccc1OC,-,-,-,-,-
O=C(O)c1cc(-c2ccc3c(c2)OCO3)nc2ccc(Cl)cc12,-,-,-,33.5,-
Cc1csc(NC(=O)C2CCN(S(=O)(=O)c3ccccc3F)CC2)n1,-38,-,-,-,-
CCc1ccc(S(=O)(=O)Nc2ccc(Cl)cn2)cc1,-91.8,-,-,-,-
O=C(Nc1ccc2c(c1)OCCO2)C1CCN(C(=O)c2ccc([N+](=O)[O-])cc2)CC1,-31,-,-,-,-
CN(C)CCNC(=O)Cn1c(=O)c2cccn2c2ccc(F)cc21,-,-,-,-,37.1!
CCc1ccccc1NC(=O)Cn1c2ncccc2c(=O)n1-c1ccccc1,-44.6,-,-,-,-
COc1ccc(NC(=O)COC(=O)c2ccc(-n3cnnn3)cc2)cc1Cl,-,-,-,31,-
N#C/C(=C\c1ccc[nH]1)C(=O)Nc1ccccc1Cl,-,-,-,-,-
Cc1ccc(N/C(N)=N/c2nc(CSc3nnc(N)s3)cc(=O)[nH]2)cc1,-34.0,-,-,-,-
CCc1cccc(NC(=O)c2ccc3c(c2)N(Cc2cccc(Cl)c2)C(=O)c2ccccc2S3=O)c1 (stereo not given),-,-,-,-,-
CC(C)(C)n1c(O)c2ccc(C(=O)N=NC(=O)c3ccccc3)cc2c1O,-31.0,-,-,-,-
Cn1cc(CN2CCC(C(=O)Nc3cccc(-c4cccc(F)c4)c3)CC2)cn1,-,-,-,-,-
O=c1c2sc3ccccc3c2n(Cc2ccc(F)cc2Cl)c(=O)n1Cc1ccccc1,-,-,-,-,-
SMILES,D1 antagonist,TRHR ag,D1 PAM,TRHR PAM,D1 agonist
COc1ccc(CNC(=O)c2sc3nc4n(c(=O)c3c2C)CCCCC4)cc1,-,-,-,-,50
COc1cccc(N2CCN(C(=O)c3c(C)oc4ncnc(N5CCCCC5)c34)CC2)c1,-,-,-,-,-
CCCCC(Sc1nc2cc3c(cc2c(=O)n1CCCC(=O)NCc1ccc2c(c1)OCO2)OCO3)C(=O)OCC (stereo not given),-,-,-,-,-
COc1ccc(NC(=O)N2CCC(n3c(C)nc4cccnc43)CC2)cc1OC,-,-,-,-,-
Clc1ccc2c(c1)C(N1CCNCC1)Cc1ccccc1S2 (stereo not given),-86,-,-,-,-
COc1ccc(N(CC(=O)NCc2ccco2)S(C)(=O)=O)cc1Cl,-68,-,-,-,-
CC1CCC(NC(=O)C2(C)Cc3ccccc3C(=O)N2Cc2ccc(Cl)cc2)CC1 (stereo not given),-52,-,-,-,-
CN(Cc1ccccc1O)CC1CCCN(CCc2ccc(Cl)cc2)C1 (stereo not given),-,-,-,-,-
CC(C)CN1CCC(Oc2cccc(C(=O)NCCc3ccccc3)c2)CC1,-38,-,-,-,-
Cc1ccc(Cn2ncc3c4sc(C)cc4n(C)c3c2=O)cc1,-,-,-,-,-
COC(=O)c1sc(S(=O)(=O)N2CCN(c3ccc(OC)cc3)CC2)c(C(=O)OC)c1C,-40.0!,-,-,-,-
COc1ccc(Cl)cc1C(=O)NCc1ccc2c(c1)OCO2,-,-,-,-,-
